Compound activity as filed in PubChem.
An excerpt weighted towards active compounds, which were near 1.8% of everything screened.
RN4220 kill – kills Staphylococcus aureus RN4220; S. aureus RN4220 growth, OD600, 16 h; 330,000 tested, 0.33% active; AID 1259311; inhibition, % (no concentration beside the values); in the data active = inhibition above about 85%
SSB-PriA inh – blocks PriA binding to SSB C-terminal tail; AlphaScreen SSBct-PriA binding, biotinylated peptide; inhibition, % at 33 µM; 430,000 tested, 0.6% active; in the data active = inhibition mostly above about 37%, no sharp cut-off; inactive = mostly below about 20%
DUSP3 inh – DUSP3 (human) phosphatase inhibition. recombinant VHR phosphatase, pNPP absorbance. inhibition, % at 13.3 µM. 290,000 tested, 0.52% active. AID 1654; in the data active = inhibition above about 50%
Target sequence (P51452 whole entry, looked up): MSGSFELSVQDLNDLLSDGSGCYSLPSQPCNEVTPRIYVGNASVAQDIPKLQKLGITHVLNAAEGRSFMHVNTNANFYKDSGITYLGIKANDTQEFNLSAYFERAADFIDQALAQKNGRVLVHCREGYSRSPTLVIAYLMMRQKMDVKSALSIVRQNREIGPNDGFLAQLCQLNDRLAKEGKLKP
PfHsp40 yeast – rescue of PfHsp40-mediated yeast toxicity; S. cerevisiae expressing PfHsp40, growth rescue, ATP luminescence; growth rescue, % at 12.5 µM; 340,000 tested, 0.68% active; in the data active = growth rescue above about 28%, passing the limit was not always enough;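 note: yeast W303a lacking pdr1 and pdr3 grown in galactose medium; growth measured after three days at 30 °C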
ugtP null kill – kills S. aureus RN4220 lacking UgtP; S. aureus RN4220 ugtP deletion, OD600 growth, 16 h; growth inhibition, % (no concentration beside the values); 330,000 tested, 0.54% active; AID 1259309; in the data active = growth inhibition above about 68%
Mtb hypoxia inh – reduces hypoxia-regulated biosensor signal in M. tuberculosis. fluorescence inhibition, % (concentration not given with the values). 300,000 tested, 0.1% active. M. tuberculosis hypoxia-regulated fluorescent reporter, fluorescence; in the data active = fluorescence inhibition mostly above about 23%, no sharp cut-off; inactive = mostly below about 17%
Each line names hits and unclear results; the compound was inactive in the other large screens; ! = not active in a repeat.

O=C(NNC(=O)c1cccn(Cc2ccc(F)cc2)c1=O)c1ccccc1	none (no result: RN4220 kill, DUSP3 inh, PfHsp40 yeast, ugtP null kill, Mtb hypoxia inh)
COc1cc2ccccc2cc1C(=O)N(CCN(C)C)c1nc2c(C)cccc2s1	SSB-PriA inh 41!
CCCCn1c(NC(=O)c2ccccc2)c(S(=O)(=O)c2ccc(C)cc2)c2nc3ccccc3nc21	SSB-PriA inh 54 (no result: RN4220 kill, DUSP3 inh, PfHsp40 yeast, ugtP null kill, Mtb hypoxia inh)
CC[n+]1ccc(/C=C/c2ccc(N(C)C)cc2)c2ccccc21	RN4220 kill 92, ugtP null kill 95
COc1ccc(C2/C=C\CN(C(=O)Nc3ccc(C(F)(F)F)cc3)CC(=O)N2Cc2ccc(F)cc2)cc1 (configuration not stated)	PfHsp40 yeast 93 (no result: RN4220 kill, ugtP null kill, Mtb hypoxia inh)
Clc1ccc2nc(CN3CCCc4ccccc43)cn2c1	SSB-PriA inh 42.6
CC(C)Oc1ccc(CCC(=O)N/N=C/c2ccc3c(c2)OCO3)cc1	DUSP3 inh 50.7 (no result: RN4220 kill, SSB-PriA inh, ugtP null kill, Mtb hypoxia inh)
O=C(CN1CCN(c2ncc(C(F)(F)F)cc2Cl)CC1)NCCNc1ncc(C(F)(F)F)cc1Cl	PfHsp40 yeast 293.6
CCCCn1c(NS(=O)(=O)c2ccc(C)cc2)c(S(=O)(=O)c2ccccc2)c2nc3ccccc3nc21	none (no result: RN4220 kill, ugtP null kill, Mtb hypoxia inh)
O=S(=O)(c1cccc(-c2nnc(SCc3nc4ccccc4s3)o2)c1)N1CCOCC1	PfHsp40 yeast 46.1
Cc1ccc(NC(=S)N2CCC(NC(=O)c3cccc(F)c3)CC2)cc1	DUSP3 inh 55
CCOc1ccc(-n2c(SCc3cc(=O)n4cc(Cl)ccc4n3)nc3ncccc3c2=O)cc1	none (no result: RN4220 kill, DUSP3 inh, PfHsp40 yeast, ugtP null kill, Mtb hypoxia inh)
COc1ccccc1N(C)S(=O)(=O)c1ccc(C(=O)NNC(=O)c2ccccc2O)cc1	none (no result: DUSP3 inh, PfHsp40 yeast)
O=C(Nc1ccc([N+](=O)[O-])cc1)Nc1ccc(OC(F)F)c(Cl)c1	RN4220 kill 99, ugtP null kill 100
O=C(/C=C/c1ccc(F)cc1)NC(=S)NNC(=O)c1cnccn1	SSB-PriA inh 40
CCN(CC)c1ccc(/C=N/NC(=O)c2cccc(S(=O)(=O)Nc3ccccc3OC)c2)cc1	none (no result: RN4220 kill, SSB-PriA inh, ugtP null kill, Mtb hypoxia inh)
C/C(=N\Nc1ccc(C(=O)O)cc1)c1ccc2c(c1)Nc1ccccc1S2	PfHsp40 yeast 207 (no result: RN4220 kill, SSB-PriA inh, ugtP null kill, Mtb hypoxia inh)
CC(C)N1CCC(CNC(=O)c2ccccc2C(F)(F)F)CC1	none (no result: RN4220 kill, DUSP3 inh, PfHsp40 yeast, ugtP null kill, Mtb hypoxia inh)
CCCNC(=O)c1onc(CSc2ccc(F)c(F)c2)c1C(=O)NCCC	none (no result: DUSP3 inh, PfHsp40 yeast)
Cc1cccc(C)c1NC(=O)CN(C)C(=O)c1ccccc1Sc1ccccc1C#N	none (no result: DUSP3 inh)
COc1ccc(CN2CCC(n3nccc3NC(=O)c3ccc4c(c3)OCO4)CC2)cc1C	DUSP3 inh 52.5
CC(=O)c1ccc(NC(=O)Cc2ccc(C)cc2C)cc1	none (no result: RN4220 kill, DUSP3 inh, PfHsp40 yeast, ugtP null kill, Mtb hypoxia inh)
CC(=O)CCSc1nnc(-c2cccc(S(=O)(=O)N3CCOCC3)c2)o1	none (no result: DUSP3 inh)
O=C(CCc1nc2sc3c(c2c(=O)[nH]1)CCCCC3)Nc1ccc(F)c(Cl)c1	none (no result: RN4220 kill, DUSP3 inh, PfHsp40 yeast, ugtP null kill, Mtb hypoxia inh)
CC(C)CC(=O)NC(=S)Nc1ccc(NC(=O)c2cccs2)cc1	ugtP null kill 83 (not shown: Mtb hypoxia inh)
COc1ccc([C@H](CNC(=O)C(=O)Nc2ccc(F)cc2F)N2CCN(C)CC2)cc1	none (no result: RN4220 kill, DUSP3 inh, PfHsp40 yeast, ugtP null kill, Mtb hypoxia inh)
O=C1CC(N2CCCc3ccccc32)C(=O)N1c1ccccc1 (configuration not stated)	none
COc1ccc(OC)c(Nc2c3ccccc3nc3ccccc23)c1	none (no result: RN4220 kill, ugtP null kill, Mtb hypoxia inh)
O=c1c2ccccc2nc(SCc2cccc(F)c2)n1CCn1c(SCc2cccc(F)c2)nc2ccccc2c1=O	none (no result: RN4220 kill, DUSP3 inh, PfHsp40 yeast, ugtP null kill, Mtb hypoxia inh)
COc1ccc(C(=O)NC(=S)NNC(=O)c2ccncc2)cc1Br	none (no result: DUSP3 inh)
Cc1cc(CCNC(=O)C2CC(=O)N(c3cccc(Br)c3)C2)on1 (configuration not stated)	none (no result: RN4220 kill, DUSP3 inh, PfHsp40 yeast, ugtP null kill, Mtb hypoxia inh)
CCCCCn1c(NS(=O)(=O)c2ccccc2)c(C(=O)OCC)c2nc3ccccc3nc21	SSB-PriA inh 70 (no result: RN4220 kill, DUSP3 inh, PfHsp40 yeast, ugtP null kill, Mtb hypoxia inh)
COc1cc2c(cc1OC)C(C)N(C(=O)c1cccs1)CC2 (configuration not stated)	none
CC(O)c1nc2ccccc2n1C1CCCCC1 (configuration not stated)	PfHsp40 yeast 74.2
CC(NC(=O)c1nc[nH]c1C(=O)NC1CCN(C(=O)OC(C)(C)C)CC1)C(=O)OCc1ccccc1 (configuration not stated)	none (no result: SSB-PriA inh, DUSP3 inh, PfHsp40 yeast)
CC(C)CC(=O)NC(=S)Nc1ccc(N2CCN(C(=O)c3cccs3)CC2)cc1	ugtP null kill 96 (not shown: Mtb hypoxia inh)
CC(C)=C1SC(N2CCCCC2)=NC1=O	none (no result: Mtb hypoxia inh)
CCc1ccc(-n2nnc(C(=O)OCc3nc(-c4cccc(Cl)c4)oc3C)c2C)cc1	none (no result: RN4220 kill, DUSP3 inh, PfHsp40 yeast, ugtP null kill, Mtb hypoxia inh)
COc1cc2c(cc1OC)C(C)N(C(=O)c1cc3ccccc3o1)CC2 (configuration not stated)	DUSP3 inh 51, PfHsp40 yeast inconclusive
CCOc1ccccc1-n1nnc(C(=O)OCc2cc(C)ccc2C)c1C	none (no result: RN4220 kill, DUSP3 inh, PfHsp40 yeast, ugtP null kill, Mtb hypoxia inh)
O=C(CSc1nccn1-c1ccccc1)NO	none
O=c1c2ccccc2nc(SCc2cccc(F)c2)n1-c1cccc(S(=O)(=O)N2CCCC2)c1	RN4220 kill 96.6, ugtP null kill 93.7
CCCC(CN1CCCC1CN1C(N)=NCC1Cc1ccccc1)N1CC(Cc2ccccc2)N(CCCC2CCCC2)C1=N (configuration not stated)	RN4220 kill 101, ugtP null kill 101 (not shown: SSB-PriA inh, DUSP3 inh, PfHsp40 yeast, Mtb hypoxia inh)
CCCCN1C(=O)Cc2c1nc(N)c1c(N)nc(N(CCC)CCC)c(C#N)c21	SSB-PriA inh 39
Nc1ccc(N(CCO)CCO)cc1	none
